Bioassay records: PubChem BioAssay, The Scripps Research Institute Molecular Screening Center
Rows were chosen to be rich in hits. Some 1.1% of all compounds tested hit in one or more screens of this group.
PKA-R2B activ – activators of human PKA-R2B complex; P22694+P31323; PKA-R2B holoenzyme dissociation, Cy5-IP20 fluorescence polarization; R2B truncated from residue 108, S112A mutant; 0% DMSO only, 100% 113 µM cGMP; activation, % at 11.4 µM; actives 0.079% (n = 340,000); AID 504700;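 active = activation above a cutoff set at the mean over all compounds plus 3 SD, cut at about 18% in these data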;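 note: higher means more holoenzyme dissociation and a rise in polarization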
Target sequence (P31323 whole entry, looked up, other chains not shown, the tested form may be a part): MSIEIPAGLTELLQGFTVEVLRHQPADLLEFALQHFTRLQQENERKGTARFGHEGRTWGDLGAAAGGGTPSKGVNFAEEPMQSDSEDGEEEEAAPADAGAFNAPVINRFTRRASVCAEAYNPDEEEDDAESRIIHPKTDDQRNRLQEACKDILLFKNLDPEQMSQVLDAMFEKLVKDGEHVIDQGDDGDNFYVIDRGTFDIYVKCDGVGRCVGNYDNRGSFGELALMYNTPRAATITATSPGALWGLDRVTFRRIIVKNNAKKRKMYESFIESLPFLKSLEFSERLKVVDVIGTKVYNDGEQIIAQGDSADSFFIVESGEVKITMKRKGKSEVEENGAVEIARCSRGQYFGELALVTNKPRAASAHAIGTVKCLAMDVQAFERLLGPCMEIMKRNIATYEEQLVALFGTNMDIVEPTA
MsrA inh – bovine MsrA inhibition; actives 0.75% (n = 360,000); AID 651718; purified bovine MsrA, absorbance read-out; inhibition, % at 15.5 µM; in the data active = inhibition above about 4.5%
PKA-R1A act – activates the PKA-R1A holoenzyme complex; AID 504707; P00514+P68181; PKA-R1A dissociation, Cy5-IP20 fluorescence polarization; scaled: DMSO 0%, 113 µM cGMP 100%; actives 0.083% (n = 340,000); activation, % at 11.4 µM;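 active = percent activation above the mean of all tested compounds plus 3 SD, cut at about 19% in these data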;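 note: higher means more PKAc released from R1A so a rise in polarization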
MsrA act – activators of bovine methionine sulfoxide reductase A | actives 0.3% (n = 360,000) | AID 602163 | purified bovine MsrA, absorbance read-out | activation, % at 10.6 µM; in the data active = activation above about 7.5%
MsrA activ conf – confirmation of bovine methionine sulfoxide reductase A activators; shares compounds with MsrA act; purified bovine MsrA, absorbance read-out; AID 602270; actives 12% (n = 1,000); activation, % at 10.6 µM; in the data active = activation above about 4%;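 note: enzyme coupled to thioredoxin and thioredoxin reductase with NADPH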
Hits are given with their value; 0 = inactive; - = no result given; ! = not active in a repeat.

SMILES | PKA-R2B activ | MsrA inh | PKA-R1A act | MsrA act | MsrA activ conf
Nc1[nH]c(C(=O)c2ccccc2)c(-c2ccccn2)c1C(=O)c1c[nH]c2ccc(F)cc12 | - | 0 | - | - | -
COc1ccccc1C1/C(=C(/O)c2ccccc2)C(=O)C(=O)N1CCO (stereo unspecified) | 0 | 0 | 0 | 0 | -
O=C(C(=O)N1CCN(S(=O)(=O)c2ccc(OC(F)(F)F)cc2)CC1)c1cccc(C(F)(F)F)c1 | - | 0 | - | - | -
O=C(Nc1nnc(-c2ccccc2)o1)C1CCCN1S(=O)(=O)c1cccs1 (stereo unspecified) | 0 | 0 | 0 | 0 | -
CCc1cc2c(=O)n(CCC(C)C)c(=S)[nH]c2s1 | 0 | 0 | 0 | 15 | 0
Nc1oc2ccccc2c1C(=O)Cc1ccccc1O[C@@H]1O[C@H](CO)[C@@H](O)[C@H](O)[C@H]1O | 0 | 0 | 0 | 13 | 0
Cc1ccccc1C(=O)NNC(=S)NC(=O)COc1ccccc1 | 0 | 0 | 0 | 13 | 0
COC(=O)[C@]12C[C@H](CC(=O)NCc3ccc(OC)c(OC)c3)C(=O)N(CCc3ccc(OC)c(OC)c3)C1=C[C@H](C(C)(C)C)O[C@@H]2C | - | 0 | - | - | -
CCO[C@H]1OC(C(=O)NC2CC2)=C[C@@H](c2c[nH]c3ccccc23)[C@@H]1CCCO | 0 | 0 | 0 | 8.4 | 0
CCCCNc1cccc2c1S(=O)(=O)N[C@H](C)CO2 | - | 0 | - | - | -
CCCN=C(C)C1=C(O)c2ccccc2C1=O | 0 | 0 | 0 | 0 | -
FC(F)(F)c1cccc(-c2nc3nc(Cl)c(Cl)nc3[nH]2)c1 | 0 | - | 0 | 12 | 0
CCc1nnc(N/N=C/c2cccs2)n1N | 0 | 0 | 0 | 8.1 | 0
COc1ccc(/C=N/Nc2nncn2N)cc1Br | 0 | 0 | 0 | 25 | 0
O=C(O)c1ccccc1NS(=O)(=O)c1cccc(-n2sc3ccccc3c2=O)c1 | 0 | 0 | 0 | 7.7 | 0
Cn1c(SCc2cccc(Cl)c2)nc(C(F)(F)F)cc1=O | 0 | 0 | 0 | 8.4 | 0
COc1ccc(N2CC(NS(=O)(=O)c3ccc4ccccc4c3)CC2=O)cc1OC (stereo unspecified) | 0 | 0 | 0 | 0 | -
COCC#Cc1cnc2c(c1)C(=O)N([C@@H](C)CO)C[C@H](C)[C@H](CN(C)C(=O)c1ccc3c(c1)OCO3)O2 | - | 0 | - | - | -
COc1cc(/C=N/NC(=O)c2ccc(NC(=O)C3CCCCC3)cc2)ccc1O | 0 | 0 | 0 | 0 | -
CN(C)CCNC(=O)c1cccc(-c2cnc3c(NC=O)cc(-c4cc(F)c(F)c(F)c4)cn23)c1 | - | 0 | - | 8.0 | 0
COc1ccc(/C=C/C(=O)N2CCN(c3ccccc3)CC2)cc1S(=O)(=O)N1CCOCC1 | 0 | 0 | 0 | 8.8 | 0
O=C(CCCc1ccccc1)NCCC1=CCCCC1 | 0 | 0 | 0 | 8.5 | 0
O=C(Nc1nnc(-c2ccco2)o1)c1ccc(S(=O)(=O)N2CCCC2)cc1 | 0 | 0 | 0 | 16 | 0
Cc1ccccc1CN1CCN(C(=O)[C@H]2O[C@@H](n3cnc(C(N)=O)n3)[C@H](O)[C@@H]2O)CC1 | - | 0 | - | - | -
Cc1nn(-c2ccccc2)nc1C(=O)Nc1ccccc1C(=O)NCC1CC1 | - | 0 | - | - | -
SMILES | PKA-R2B activ | MsrA inh | PKA-R1A act | MsrA act | MsrA activ conf
COc1cccc(C(=O)N[C@@H](CC(C)C)C(=O)N2CCC[C@H]2C(=O)NCc2ccccc2)c1 | - | 0 | - | - | -
O=C(c1nc2nc(-c3ccccc3)cc(C(F)(F)F)n2n1)N1CCCCC1 | 0 | 0 | 0 | 0 | -
O=C(CCc1ccccc1)NCCC1=CCCCC1 | 0 | 0 | 0 | 0 | -
CCc1nnc(N/N=C/c2ccc(O)c(OC)c2)n1N | 0 | 0 | 0 | 0 | -
O=C(O)C1CSC(CCc2ccccc2)N1 (stereo unspecified) | 0 | 0 | 0 | 7.8 | 0
CCN(CC)CCNC(=O)c1ccc2c(c1NCCO)C(=O)c1ccccc1C2=O | - | 14 | - | 24 | 8.7
CCc1nnc(N/N=C/c2c(Cl)cccc2Cl)n1N | 0 | 0 | 0 | 0 | -
O=C(c1ccc([N+](=O)[O-])o1)N1CCc2ccccc21 | 0 | 0 | 0 | 10 | 0
Cc1ccc(Nc2n[nH]c(=S)s2)cc1C | 0 | 0 | 0 | 7.8 | 0
CCn1c(SCC(=O)N2CCN(S(=O)(=O)c3ccccc3)CC2)nnc1-c1cccs1 | 0 | 0 | 0 | 9.6 | 0
O=C(NNC(=O)c1cc2cc3ccccc3nc2s1)c1ccc(F)cc1 | 0 | 0 | 0 | 0 | -
Nn1cnnc1N/N=C\c1ccc(-c2ccccc2[N+](=O)[O-])o1 | 0 | 0 | 0 | 20 | 0
CCn1c(=O)cc(OCC(=O)O)c2ccccc21 | 0 | 0 | 0 | 14 | 0
CNS(=O)(=O)c1cccc(C(=O)OCCCOC(=O)c2cccc(S(=O)(=O)NC)c2)c1 | 0 | 0 | 0 | 0 | -
CCOc1ccccc1CNC(=O)c1cc2oc3ccccc3c2n1CC | 0 | 0 | 0 | 8.1 | 0
CCOC(=O)Nc1ccc2c(c1)N(C(=O)CN(CC)CC)c1ccccc1C=C2 | 0 | 0 | 0 | 7.9 | 0
CCOC(=O)c1ccc(-n2ccnc2)c(NC(=O)c2ccc(Cl)cc2)c1 | 0 | 0 | 0 | 8.1 | 0
O=S(=O)(c1cc(Cl)ccc1Cl)N1CC2CCCN2c2ccc(C(F)(F)F)cc21 (stereo unspecified) | 0 | 0 | 0 | 0 | -
CC1CCN(C(=O)c2ccc3c(c2NCCO)C(=O)c2ccccc2C3=O)CC1 | 0 | 0 | 0 | 0 | -
CCOC(=O)C1=C(C)NC2=C(C(=O)CCC2)C1c1cccnc1 (stereo unspecified) | 0 | 0 | 0 | 0 | -
O=C1C=CC(=O)N1c1ccc(O)cc1 | 0 | 0 | 0 | 0 | -
CCCCCCCCN1C(=O)[C@@H](CC(=O)NCCCCc2ccccc2)C[C@@]2(C(=O)OC)C1=C[C@H](C(C)(C)C)O[C@@H]2C | - | 0 | - | - | -
COc1cccc(-c2nc(N3CCC(C)CC3)c3ccccc3n2)c1O | 0 | 0 | 0 | 8.2 | 0
Cc1[nH]c(-c2ccc(F)cc2)cc1C(=O)N1CCN(c2ccc(Cl)cc2)CC1 | 0 | 0 | 0 | 8.3 | 0
CCOc1cc(/C=N/Nc2nnc(C)n2N)ccc1OC(C)=O | 0 | 0 | 0 | 27 | 0
SMILES | PKA-R2B activ | MsrA inh | PKA-R1A act | MsrA act | MsrA activ conf
N#CC(c1nc2ccccc2nc1N1CCCC1)S(=O)(=O)c1cccs1 (stereo unspecified) | 0 | 0 | 0 | 10.0 | 0
COCC(=O)N1CCN(C(=O)C(=O)c2cccc(C(F)(F)F)c2)CC1 | - | 0 | - | - | -
Cn1c(=O)n(CC(=O)O)c(=O)c2c1nc1n2CCS1 | 0 | 0 | 0 | 8.5! | 0
COc1ccccc1-c1cc(C(F)(F)F)nc(N2CCN(c3ccccc3)CC2)n1 | 0 | 0 | 0 | 0 | -
CC(C)N(C(=O)CSc1nnnn1-c1ccc2c(c1)OCO2)C(C)C | - | 0 | - | 0 | -
CCCN1CCCCC(NC(=O)c2ccc3ccccc3c2)C1=O (stereo unspecified) | - | 0 | - | - | -
Nc1[nH]c(C(=O)c2ccc(Cl)cc2)c(-c2ccc(Br)cc2)c1C(=O)NCc1ccc(Cl)cc1Cl | - | 0 | - | - | -
CCCCc1c(-c2ccc(OC)cc2)ncn1CCc1ccccc1OC | - | 0 | - | 0 | -
COc1ccc(N2CC(NC(=O)c3ccc4ccccc4c3)CC2=O)cc1OC (stereo unspecified) | 0 | 0 | 0 | 11 | 0
C=C(C(=O)c1ccccc1)C(C)CC(=O)c1ccccc1 (stereo unspecified) | 0 | 0 | 0 | 8.5 | 0
c1cc2c(cc1-c1[nH]ncc1CN1C[C@H]3CC[C@H]1C3)OCO2 | 0 | 0 | 0 | 12 | 0
